Assay [1] in a line: NCI Yeast Anticancer Drug Screen. Data for the rad50 strain (AID 155).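 Further: 0% = growth of vehicle-only cultures of the same strain.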 As to conditions: S. cerevisiae rad50 strain growth inhibition, stronger effect = higher value. In a few lines: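 Inhibition values express reduced yeast growth in compound-treated cultures relative to vehicle-treated controls.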
Assay [2] in a line: NCI Yeast Anticancer Drug Screen. Data for the mec2-1 strain (AID 157). As to conditions: S. cerevisiae mec2-1 strain, stronger effect = higher value. An outline of the steps: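 mec2-1 yeast strain, carrying an alteration in DNA damage repair or cell cycle control, was exposed to compounds; growth inhibition was measured relative to vehicle-treated controls.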
Assay [3] is described as follows: NCI Yeast Anticancer Drug Screen. Data for the sgs1 mgt1 strain (AID 161).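 Further: 0% = growth of cultures given vehicle only.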 As to conditions: S. cerevisiae sgs1 mgt1 strain, stronger effect = higher value. In a few lines:
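This yeast growth screen uses a strain with defined DNA-repair lesions; compound-treated growth is compared with vehicle-treated growth.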

Assay [4] can be described thus: NCI Yeast Anticancer Drug Screen. Data for the cln2 rad14 strain (AID 165).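 Further: 0% = growth equal to vehicle treated cultures.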 The conditions noted are these: S. cerevisiae cln2 rad14 strain, stronger effect = higher value. In a few lines:
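Yeast carrying cln2 and rad14 alterations (cell cycle control and DNA damage repair) were exposed to compounds. Growth inhibition was measured against vehicle-treated controls.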

Assay [5] is described as follows: NCI Yeast Anticancer Drug Screen. Data for the bub3 strain (AID 167). The conditions noted are these: S. cerevisiae bub3 mutant strain, stronger effect = higher value. In a few lines:
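Steps: expose the mutant yeast strain to compound; grow alongside vehicle-treated cultures; measure growth; express inhibition against the vehicle cultures.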

Assay [6] can be described thus: NCI Yeast Anticancer Drug Screen. Data for the mlh1 rad18 strain (AID 175). As to conditions: S. cerevisiae mlh1 rad18 strain growth inhibition, stronger effect = higher value. In a few lines: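 Growth inhibition of the yeast strain was measured after compound exposure and expressed relative to vehicle-treated controls. The strain carries defined defects in DNA damage repair.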

The mark [7] stands for this setting: at 5.0 µM (retest, dose inferred, filed as 0.5).
The mark [8] stands for this setting: at 50.0 µM (retest, dose inferred, filed as 5.0).

Compounds without any hit were thinned out: in the full panel of roughly 79,000, 15% have a hit. A number with no mark means an inactive call. The source made the active and inactive calls. No stated cut-off is given here; in the data, active means growth inhibition above about 70%; inactive means the rest.

Consider `CC(C)(C)N1OC2(c3ccccc3)OC3N(C(C)(C)C)OC4(c5ccccc5)OC1C2(c1ccccc1)C34c1ccccc1` (stereo not given), for which the growth inhibition in assay [1] (setting [7]) was -4%; in assay [1] (setting [8]), 99% (active); in assay [1] (at 50.0 µM), 93.7% (active); in assay [2] (setting [7]), -2%; in assay [2] (setting [8]) it was 100% (active); in assay [2] (at 50.0 µM), 97.9% (active). Further, the growth inhibition is -5% in assay [3] (setting [7]); 99% (active) in assay [3] (setting [8]); 72% (active) in assay [3] (at 50.0 µM); 4% in assay [4] (setting [7]); 99% (active) in assay [4] (setting [8]); 98% (active) in assay [4] (at 50.0 µM). Moreover, the growth inhibition in assay [5] (setting [7]) is 1%; in assay [5] (setting [8]), 99% (active); in assay [5] (at 50.0 µM), 99.2% (active); in assay [6] (setting [7]) it was 0%; in assay [6] (setting [8]), 99% (active); in assay [6] (at 50.0 µM), 96% (active).
For the compound `O=C(CCCCOCCCCC(=O)OCC1CCCO1)OCC1CCCO1` (stereo not given), the growth inhibition in assay [1] (setting [7]) is -1%; in assay [1] (setting [8]), -2%; in assay [1] (at 50.0 µM) it was 9.1%; in assay [2] (setting [7]), 0%; in assay [2] (setting [8]), 2%; in assay [2] (at 50.0 µM), 16.9%. For the same compound, the growth inhibition was -91% in assay [3] (setting [7]); 4% in assay [3] (setting [8]); 45% in assay [3] (at 50.0 µM); 2% in assay [4] (setting [7]); -9% in assay [4] (setting [8]); 10.3% in assay [4] (at 50.0 µM). The growth inhibition is -4% in assay [5] (setting [7]); -3% in assay [5] (setting [8]); 13.5% in assay [5] (at 50.0 µM); -1% in assay [6] (setting [7]); -12% in assay [6] (setting [8]); 18.1% in assay [6] (at 50.0 µM).
Regarding `CN(C)C1=C(Cl)C(=O)c2ccccc2C1=O`, the growth inhibition in assay [1] (setting [7]) was 12%; in assay [1] (setting [8]), 93% (active); in assay [1] (at 50.0 µM), 47.7%; in assay [2] (setting [7]), 14%; in assay [2] (setting [8]), 87% (active); in assay [2] (at 50.0 µM) it was 45.6%. The growth inhibition in assay [3] (setting [7]) is 14%; in assay [3] (setting [8]), 93% (active); in assay [3] (at 50.0 µM), 44.9%; in assay [4] (setting [7]), 11%; in assay [4] (setting [8]) it was 60%; in assay [4] (at 50.0 µM) it was 34.8%. The growth inhibition was 14% in assay [5] (setting [7]); 96% (active) in assay [5] (setting [8]); 82% (active) in assay [5] (at 50.0 µM); 15% in assay [6] (setting [7]); 87% (active) in assay [6] (setting [8]); 42.4% in assay [6] (at 50.0 µM).
Turning to `Nc1nc(-c2ccc3c(c2)Sc2ccccc2O3)cs1`, the growth inhibition in assay [1] (setting [7]) was 18%; in assay [1] (setting [8]), 99% (active); in assay [1] (at 50.0 µM), 67.6%; in assay [2] (setting [7]), 39%; in assay [2] (setting [8]), 100% (active); in assay [2] (at 50.0 µM), 65.3%. Moreover, the growth inhibition in assay [3] (setting [7]) is 57%; in assay [3] (setting [8]), 99% (active); in assay [3] (at 50.0 µM), 91.3% (active); in assay [4] (setting [7]) it was 7%; in assay [4] (setting [8]), 99% (active); in assay [4] (at 50.0 µM), 78.1% (active). Besides, the growth inhibition in assay [5] (setting [7]) was 11%; in assay [5] (setting [8]) it was 99% (active); in assay [5] (at 50.0 µM), 86.7% (active); in assay [6] (setting [7]), 57%; in assay [6] (setting [8]), 99% (active); in assay [6] (at 50.0 µM), 93.7% (active).
In the case of `CS(=O)(=O)C(=Cc1ccccc1Cl)S(C)(=O)=O`, the growth inhibition in assay [1] (setting [7]) was 30%; in assay [1] (setting [8]), 57%; in assay [1] (at 50.0 µM), -12.7%; in assay [2] (setting [7]), 20%; in assay [2] (setting [8]) it was 29%; in assay [2] (at 50.0 µM), -1.65%. For the same compound, the growth inhibition in assay [3] (setting [7]) is 11%; in assay [3] (setting [8]), 7%; in assay [3] (at 50.0 µM) it was 4.05%; in assay [4] (setting [7]) it was 2%; in assay [4] (setting [8]) it was 13%; in assay [4] (at 50.0 µM), 12.1%. Besides, the growth inhibition was 0% in assay [5] (setting [7]); 6% in assay [5] (setting [8]); 5% in assay [5] (at 50.0 µM); 38% in assay [6] (setting [7]); 62% in assay [6] (setting [8]); -28.1% in assay [6] (at 50.0 µM).
In the case of `CCCCP(CCCC)(CCCC)=C(C(=O)OC)C(C(=O)OC)=C1SC(C(=O)OC)=C(C(=O)OC)S1`, the growth inhibition is 18% in assay [1] (setting [7]); 39% in assay [1] (setting [8]); -4.9% in assay [1] (at 50.0 µM); 4% in assay [2] (setting [7]); 16% in assay [2] (setting [8]); 10.3% in assay [2] (at 50.0 µM). Moreover, the growth inhibition in assay [3] (setting [7]) was 63%; in assay [3] (setting [8]), 26%; in assay [3] (at 50.0 µM), -9.3%; in assay [4] (setting [7]) it was 47%; in assay [4] (setting [8]), 38%; in assay [4] (at 50.0 µM), 13.1%. The growth inhibition is 79% (active) in assay [5] (setting [7]); 47% in assay [5] (setting [8]); -7.6% in assay [5] (at 50.0 µM); 23% in assay [6] (setting [7]); 51% in assay [6] (setting [8]); 4.8% in assay [6] (at 50.0 µM).
Regarding `O=[N+]([O-])c1ccc(/C=C/[n+]2ccc3ccccc3c2)o1`, the growth inhibition in assay [1] (setting [7]) was 29%; in assay [1] (setting [8]), 93% (active); in assay [1] (at 50.0 µM) it was 98.8% (active); in assay [2] (setting [7]), 24%; in assay [2] (setting [8]), 91% (active); in assay [2] (at 50.0 µM), 98.8% (active). Further, the growth inhibition in assay [3] (setting [7]) was 40%; in assay [3] (setting [8]), 98% (active); in assay [3] (at 50.0 µM) it was 98.9% (active); in assay [4] (setting [7]) it was -6%; in assay [4] (setting [8]) it was 95% (active); in assay [4] (at 50.0 µM), 96.2% (active). Besides, the growth inhibition in assay [5] (setting [7]) was 10%; in assay [5] (setting [8]), 97% (active); in assay [5] (at 50.0 µM), 99.2% (active); in assay [6] (setting [7]), 52%; in assay [6] (setting [8]), 97% (active); in assay [6] (at 50.0 µM) it was 99% (active).
As to `c1ccc(CN(CCCOc2ccccc2)Cc2ccccc2)cc1`, the growth inhibition is 2% in assay [1] (setting [7]); 25% in assay [1] (setting [8]); 56.4% in assay [1] (at 50.0 µM); -4% in assay [2] (setting [7]); 53% in assay [2] (setting [8]); 29.9% in assay [2] (at 50.0 µM). Also, the growth inhibition in assay [3] (setting [7]) is 5%; in assay [3] (setting [8]) it was 85% (active); in assay [3] (at 50.0 µM) it was 76.5% (active); in assay [4] (setting [7]), 3%; in assay [4] (setting [8]) it was 15%; in assay [4] (at 50.0 µM), 72.3% (active). The growth inhibition is 15% in assay [5] (setting [7]); 71% (active) in assay [5] (setting [8]); 79.8% (active) in assay [5] (at 50.0 µM); 25% in assay [6] (setting [7]); 77% (active) in assay [6] (setting [8]); 80.5% (active) in assay [6] (at 50.0 µM).
With `N#CSCCl`, the growth inhibition was 0% in assay [1] (setting [7]); 42% in assay [1] (setting [8]); 91.7% (active) in assay [1] (at 50.0 µM); 5% in assay [2] (setting [7]); 75% (active) in assay [2] (setting [8]); 92% (active) in assay [2] (at 50.0 µM). Further, the growth inhibition was -2% in assay [3] (setting [7]); 20% in assay [3] (setting [8]); 93.8% (active) in assay [3] (at 50.0 µM); 1% in assay [4] (setting [7]); 61% in assay [4] (setting [8]); 91% (active) in assay [4] (at 50.0 µM). Besides, the growth inhibition in assay [5] (setting [7]) was -4%; in assay [5] (setting [8]), 93% (active); in assay [5] (at 50.0 µM), 92.3% (active); in assay [6] (setting [7]), 3%; in assay [6] (setting [8]) it was 87% (active); in assay [6] (at 50.0 µM), 92% (active).
As to `CCCCC#C[I+]c1ccccc1`, the growth inhibition is 66% in assay [1] (setting [7]); 66% in assay [1] (setting [8]); 90.5% (active) in assay [1] (at 50.0 µM); 46% in assay [2] (setting [7]); 46% in assay [2] (setting [8]); 93% (active) in assay [2] (at 50.0 µM). Moreover, the growth inhibition is 54% in assay [3] (setting [7]); 54% in assay [3] (setting [8]); 93.2% (active) in assay [3] (at 50.0 µM); 58% in assay [4] (setting [7]); 58% in assay [4] (setting [8]); 91.2% (active) in assay [4] (at 50.0 µM). In addition, the growth inhibition is 32% in assay [5] (setting [7]); 32% in assay [5] (setting [8]); 87.5% (active) in assay [5] (at 50.0 µM); 65% in assay [6] (setting [7]); 65% in assay [6] (setting [8]); 89.3% (active) in assay [6] (at 50.0 µM).

The record behind these values is PubChem BioAssay (NCI).
